Screening data deposited in PubChem BioAssay by Columbia University Molecular Screening Center.
VCAM1 TNFa inh: reduces TNF alpha induced VCAM1 expression in HUVEC. HUVEC TNFa-induced VCAM-1 immunofluorescence, high-content imaging. inhibition, % at 2 µM. actives 0.48% (n = 95,000);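 active = inhibition above the batch mean plus 3 SD, with images confirmed as a hit by eye, cut at about 37% in these data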
F-actin modifier: alters cytoskeleton assembly in HUVEC cells; AID 836; HUVEC TNFa F-actin phalloidin imaging, high content; actives 0.18% (n = 91,000); inhibition, % at 2 µM;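 active = inhibition above the batch mean plus 3 SD and confirmed as a hit by visual image inspection, cut at about 30% in these data, passing the limit was not always enough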
HUVEC tox TNFa: HUVEC cytotoxicity counter-screen, TNF alpha stimulated. HUVEC TNFalpha-stimulated, Hoechst cell count, imaging. cell count reduction, % at 2 µM. actives 0.17% (n = 93,000);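 active = cell count reduction exceeding the screen mean by over 5 SD, scaled to untreated wells per plate, cut at about 78% in these data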;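 note: cells counted after 24 h of TNF alpha exposure following the 1 h pretreatment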
E-sel TNF inh: blocks E-selectin expression induced by TNF alpha. HUVEC TNFa-induced E-selectin immunofluorescence, high content. inhibition, % at 2 µM. actives 0.71% (n = 120,000). AID 1246;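 active = inhibition above the batch mean plus 3 SD, and confirmed as a hit on visual image review, cut at about 43% in these data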
Each line names hits and unclear results; the compound was inactive in the other large screens. An excerpt weighted towards active compounds, which were near 1.1% of everything screened.

CCNc1cc(N2CCNCC2)ccc1[N+](=O)[O-]	none (no result: VCAM1 TNFa inh, F-actin modifier, HUVEC tox TNFa)
CCN1CCC2(CCNC2)C1 (stereo unspecified)	E-sel TNF inh 98
O=C(c1ccc(Cl)cc1)C1CCCN(Cc2ccc3ncccc3c2)C1 (stereo unspecified)	none (no result: VCAM1 TNFa inh, F-actin modifier, HUVEC tox TNFa)
CC(=O)NC1CC2CCCC(C1)N2 (stereo unspecified)	F-actin modifier 67
CCN1CCN(Cc2ccccc2C)CC1	E-sel TNF inh 95 (no result: VCAM1 TNFa inh, F-actin modifier, HUVEC tox TNFa)
Cc1ccc(C(C)C)c(OCC(=O)N2CCN(Cc3nc4cc([N+](=O)[O-])ccc4n3C)CC2)c1	none (no result: VCAM1 TNFa inh, F-actin modifier, HUVEC tox TNFa)
Cc1ccc(N2C(=O)NC(=O)C3(Cc4ccccc4N4CCN(c5ccccc5)CC43)C2=O)cc1 (stereo unspecified)	none
COc1cc2c3c(c1OC)-c1cc(O)ccc1CC3NCC2 (stereo unspecified)	VCAM1 TNFa inh 44
O=C(COc1ccccc1)N1CCN(CC(O)COc2ccccc2)CC1 (stereo unspecified)	F-actin modifier 35 (no result: E-sel TNF inh)
CCN1CCC2(CC1)NC(CO)(CO)CO2	none
Cc1ccc(-n2nc(C)c(C3C(C#N)=C(N)Oc4c3c(=O)oc3ccccc43)c2Cl)cc1 (stereo unspecified)	none
CC1CCCC(C)N1/N=C/c1c[nH]c2ccc(Br)cc12 (stereo unspecified)	none (no result: VCAM1 TNFa inh, F-actin modifier, HUVEC tox TNFa)
O=S1(=O)CCN(CCc2c[nH]c3ccccc23)CC1	E-sel TNF inh 100 (no result: VCAM1 TNFa inh, F-actin modifier, HUVEC tox TNFa)
O=C(c1ccco1)C12CN3CN(CN(C3)C1)C2	none
CN(C)C(=S)SSC(=S)N(C)C	E-sel TNF inh 86 (no result: VCAM1 TNFa inh, F-actin modifier, HUVEC tox TNFa)
Cn1cccc1/C=C1/C(=O)NC(=O)N(Cc2ccccc2)C1=O	E-sel TNF inh 61 (no result: VCAM1 TNFa inh, F-actin modifier, HUVEC tox TNFa)
CN1C(=O)N(C)C(=O)C2(Cc3ccccc3N3CCOCC32)C1=O (stereo unspecified)	VCAM1 TNFa inh 66
CCCCCc1nc2c(c(=O)c3ccccc3n2C)c(=O)n1C1CCCCCC1	none (no result: VCAM1 TNFa inh, F-actin modifier, HUVEC tox TNFa)
Cc1oc(-c2cccs2)nc1CSCC(=O)N1CCC2(CC1)OCCO2	E-sel TNF inh 67
CCN1CCN(Cc2ccc(C)cc2C)CC1	none (no result: VCAM1 TNFa inh, F-actin modifier, HUVEC tox TNFa)
COC(=O)C[C@]1(C(=O)OC)CN(C#N)N(c2ccc(Cl)cc2)C12c1ccccc1-c1ccccc12	VCAM1 TNFa inh 100, E-sel TNF inh 89 (no result: HUVEC tox TNFa)
CCN1CCN(Cc2ccc(C)cc2)CC1	E-sel TNF inh 95 (no result: VCAM1 TNFa inh, F-actin modifier, HUVEC tox TNFa)
S=C=Nc1ccccn1	none (no result: VCAM1 TNFa inh, F-actin modifier, HUVEC tox TNFa)
CN1C2CCC1/C(=C/c1ccccn1)C(=O)/C2=C\c1ccccn1	E-sel TNF inh 96 (no result: VCAM1 TNFa inh, F-actin modifier, HUVEC tox TNFa)
CCOC(=O)N(c1ccccc1)P1(=S)OCCO1	E-sel TNF inh 79
CN1CCc2nc3sc(C#N)c(N)c3c(-c3cccs3)c2C1	VCAM1 TNFa inh 90 (no result: E-sel TNF inh)
CC(Cc1ccccc1Sc1ccccc1O)N(C)C (stereo unspecified)	none
CN1CCc2nc(N)c(C#N)c(-c3ccccc3)c2C1	none
COc1ccc(-c2nc(CSCC(=O)N3CCC4(CC3)OCCO4)c(C)o2)cc1OC	none (no result: F-actin modifier, E-sel TNF inh)
CC1CCCC(C2(O)C(=O)Nc3ccccc32)C1=O (stereo unspecified)	none
